Hits are enriched below; roughly 2.3% of the tested compounds scored in any of these assays.
FUS suppressor – FUS proteinopathy suppression in yeast. S. cerevisiae FUS-expressing, growth rescue, OD600, 24 h. Potency, µM (titrated, usually from 76.6 µM), usual class: activators. hit rate 0.24% among 390,000;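 further: plate controls were DMSO vehicle for no effect and reference control for full effect; nearly all actives have a fitted effect of over 55% in size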
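Galactose (2%) drives FUS expression in yeast precultured in raffinose; seeding density OD 0.005. Test compounds incubated 24hr at 30C and 99% humidity before absorbance at 600 nm was measured.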
aSyn rescue – inhibitors of alpha-synuclein toxicity in yeast; Yeast expressing alpha-synuclein, growth rescue, BacTiter-Glo, 24 h; Potency, µM (titrated, usually from 46.1 µM), for the others: top-dose growth rescue (activation), usual class: activators; hit rate 0.14% among 370,000; further: % of control where 0% means no effect; nearly all actives have a fitted effect of over 65% in size
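Rescue of yeast growth: cells expressing toxic alpha-synuclein, induced in galactose at OD600 0.02, incubated with compound 24 h at 30 C. ATP luminescence quantified growth; inhibitors of toxicity appear as activators.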
uPA surface inh – inhibitors of cell surface uPA generation | Potency, µM (series often up to 38.3 µM), without a hit: at the highest dose activity change, negative = inhibition, most hits filed as inhibitors | cell surface uPA generation assay, qHTS | hit rate 0.31% among 330,000; active means well fitted inhibition curve with a large enough effect; inconclusive means small, poorly fitted or top-dose-only effect; inactive means no such curve, though single readings can be large or run the other way; tested in mouse RAW 264.7 cells; further: on the % scale 0 is the no-effect control and ±100 the full control effect; nearly all actives have a fitted effect of over 55% in size
TDP-43 yeast inh – inhibitors of TDP-43 toxicity in yeast | TDP-43 expressing yeast growth rescue, BacTiter-Glo, 24 h | Potency, µM (titrated, usually from 46.1 µM), without a hit: at the top dose growth rescue (activation), actives largely listed as activators | hit rate 1.8% among 410,000; further: % of control where 0% means no effect; nearly all actives have a fitted effect of over 50% in size
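Yeast expressing TDP-43 (pregrown in raffinose, seeded at OD600=0.02 in galactose medium) exposed to compounds 24 hr at 30 deg C. Growth read by BacTiter-Glo luminescence; rescue of toxicity appears as increased signal.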
Abeta yeast res – restores growth of yeast expressing A-beta42 peptide; yeast expressing A-beta42, growth rescue, OD600, 48 h; response scale: 0% DMSO, 100% iron-clioquinol control; Potency, µM (series often up to 46.1 µM), most hits filed as activators; hit rate 0.063% among 410,000; AID 1347071; further: nearly all actives have a fitted effect of over 55% in size
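Growth rescue measured by 600 nm absorbance after 48 h yeast culture at 30 C with compound. Values normalized between DMSO and an equimolar ferric chloride plus clioquinol control.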
Chronic BCR inh – inhibitors of chronic active B-cell receptor signaling | ABC-DLBCL IkBa-CBG/CBR reporter, luminescence ratio, 4 h | Potency, µM (top dose mostly 46.1 µM), inactives show top-dose activity change, negative = inhibition, hits mostly inhibitors | hit rate 0.05% among 340,000; active means well fitted inhibition curve with a large enough effect in the signal ratio, with a control signal flat, not every such curve was filed as active; inconclusive means small, poorly fitted or top-dose-only effect, or effect the other way, or a change in a side signal; the % refers to the signal ratio;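 further: plate controls were basal doxycycline-induced cells for no effect and cells given 10 µM MG132 for full effect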
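Compounds up to 46 uM were incubated four hours with TMD8 cells whose green CBG68 luciferase is fused to IkappaBalpha; red CBR luminescence normalised the signal, and concentration-effect curves were fitted to fusion, red and ratio data.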
* hit, by the source's call; i = inactive; ? = inconclusive; . = no result shown; [ ] = remark or other dose. Unless noted, the call rests on the fitted dose curve; in most records, active means well fitted curve in the direction sought with a large enough effect; inconclusive means small, poorly fitted or top-dose-only effect, or another doubt; inactive means no such curve, though single readings can be large; an effect the other way counts as inactive or inconclusive. Potency means the concentration at half of the fitted maximal effect.

SMILES | FUS suppressor | aSyn rescue | uPA surface inh | TDP-43 yeast inh | Abeta yeast res | Chronic BCR inh
Fc1ccc(NC(=S)Nc2ccc(Cl)cc2Cl)cc1 | i | -4% | 1% | 21% | i | -2%
CC1=Nc2cc(C(=O)O)ccc2Sc2c(C)ccc(C)c21 | i | 7% | . | 25µM* | i | ?
NNC(=O)c1ccc(COc2ccc3ccccc3c2)cc1 | i | -7% | -10% | 16µM* | i | ?
O=C(CC1C(=O)OCCN1Cc1ccccc1)Nc1ccc(F)cc1 (stereo unspecified) | i | . | . | 13µM* | i | .
CN1CCc2c(sc3nc(SCC(=O)N4CCCCC4)n(-c4ccccc4)c(=O)c23)C1 | i | 5.6µM* | 2% | -12% | i | 1%
CCc1ccccc1N(C)C(=O)c1cn(-c2cccc(OC)c2)c(=O)c2ccccc12 | i | . | . | 20µM* | i | .
O=C(Oc1cccc(C(=S)N2CCOCC2)c1)c1ccc([N+](=O)[O-])cc1[N+](=O)[O-] | i | -56% | . | 11µM* | i | -5%
CCN(CC)CCNC(=O)COc1ccc(Cl)cc1Cl | i | -8% | -5% | -21% | i | 0%
COc1cc(/C=N/N=C2/C(=O)Nc3ccccc32)cc(OC)c1O | . | 5% | -7% | 15% | i | -12%
CN(CC(=O)Nc1ccc(C(N)=O)cc1)CC(=O)Nc1ccccc1Br | i | -3% | 8% | -3% | i | -7%
C=CCN=C1CC(C)(C)CC(=O)/C1=C(/O)CCC(=O)OC | i | 13% | -7% | 24% | i | 2%
CC(=O)Nc1cc(-c2ccc(F)cc2)cn2c(-c3ccc(F)c(Cl)c3)cnc12 | i | -15% | . | 20µM* | i | .
COc1cccc(-c2nc(NC(C)C)c3ccccc3n2)c1O | i | -2% | -9% | 20µM* | i | ?
COc1ccc(S(=O)(=O)N2CCCCC2)cc1NC(=O)c1cccc(S(=O)(=O)N2CCOCC2)c1 | . | 0% | -6% | -6% | i | .
CC(C)CNC(=S)NC(=O)c1ccc(F)cc1 | . | -3% | 3% | 14µM* | i | ?
CCN1C(=O)C(CC(=O)Nc2ccccc2Cl)N(NC(=O)c2cccc(F)c2)C1=S (stereo unspecified) | . | 15% | 10% | 6.3µM* | i | 1%
Cc1ccc(N(Cc2ccccc2)C(=O)c2cccc(S(=O)(=O)N3CC(C)OC(C)C3)c2)cc1 (stereo unspecified) | 28µM* | -20% | -1% | -31% | i | ?
Cc1ccc(C)c(Oc2nnnn2-c2ccccc2)c1 | i | -2% | 1% | 11µM* | i | -12%
COc1ccc(Cl)cc1-c1cc(C(=O)NCc2ccco2)[nH]n1 | i | 13% | . | ? | i | .
Cc1ccc(CS(=O)(=O)c2cn(CC(=O)N(C)c3ccccc3)c3ccccc23)cc1 | 32µM* | . | . | 4% | i | .
O=C(N/N=C/C(Cl)=C/c1ccccc1)c1ccccn1 | i | -13% | -11% | 10µM* | i | ?
Fc1ccccc1N1CCN(c2ncnc3c2nc2n3CCCC2)CC1 | i | . | . | ? | i | .
COc1ccccc1CNC(=O)COC(=O)c1ccc(C)s1 | i | 1% | 20% | 15% | i | -1%
CCOC(=O)c1nnsc1Nc1ccc(C)c(C)c1 | i | -5% | 17% | 11µM* | i | 0%
CCOc1ccc(C(=O)Nc2c(C(=O)N3CCN(c4ccccc4F)CC3)oc3ccccc23)cc1 | i | . | . | ? | i | .
SMILES | FUS suppressor | aSyn rescue | uPA surface inh | TDP-43 yeast inh | Abeta yeast res | Chronic BCR inh
CCOC(=O)c1cnc(Nc2nc3ccccc3o2)nc1CSC(=S)N(CC)CC | i | 4% | -5% | -11% | i | 0.58µM*
O=C(N/N=C/c1ccncc1)c1ccccc1 | i | -5% | -1% | -8% | i | ?
COc1nccnc1NS(=O)(=O)c1ccc(NC(=S)NC(=O)c2ccccc2)cc1 | . | -14% | 2% | 21% | i | -1%
CCOC(=O)c1cnc2c(OC)cccc2c1N1CCN(c2ccccn2)CC1 | i | -2% | -7% | -2% | i | -4%
CC1CCc2nc(NC(=O)CN3CCN(c4ccc(F)cc4)CC3)sc2C1 (stereo unspecified) | ? | -5% | 7% | 16µM* | i | 28%
O=C(Nc1ccc(Br)cc1Br)C1CC(=O)N(Cc2ccccc2)C1 (stereo unspecified) | i | 12% | -1% | -11% | i | 1%
C=CCn1c(C)cc(C(=O)CSc2nc3ccccc3c(=O)[nH]2)c1C | i | 2% | 8% | 10µM* | i | 8%
Cc1cc(C2N=C(N)Nc3nc4ccccc4n32)c(C)n1-c1ccccc1Cl (stereo unspecified) | i | -1% | -2% | -17% | i | ?
CN1OC[C@@H]2CN(C(=O)Cc3ccccc3)[C@H](c3ccccc3Br)C[C@@H]21 | i | 1% | . | 0% | i | .
Cc1ccc(-c2csc3ncnc(N4CCN(c5ccccc5O)CC4)c23)cc1 | i | -17% | 12% | ? | i | ?
Cc1cccc(Nc2nnc(SCC3CCCCO3)s2)c1 (stereo unspecified) | i | -10% | -3% | ? | i | ?
O=C(c1ccc(COc2ccccc2)o1)N1CCN(S(=O)(=O)c2ccccc2Cl)CC1 | i | 0% | -4% | 16µM* | i | -6%
COCCNC(C(=O)Nc1ccc([N+](=O)[O-])cc1Br)c1ccccc1 (stereo unspecified) | i | 5% | -5% | 18% | i | -3%
CCn1c(=S)[nH]c2cc(Cl)ccc21 | i | 5% | -14% | -10% | 13µM* | -10%
Cc1c(NC(=O)CSCc2ccc(Br)cc2)c(=O)n(-c2ccccc2)n1C | i | -2% | 1% | -1% | i | 2%
Nc1ncnc2oc(-c3ccco3)c(-c3ccco3)c12 | i | 13µM* | -26% | -17% | i | 0%
O=C(Cc1ccccc1)O/N=C1\CCCc2ccccc21 | i | 1% | -1% | 5% | i | 9%
CCOCC(=O)Nc1nc2ccc(OCC)cc2s1 | i | 19% | -7% | 16% | i | ?

Screening data as filed in PubChem.
